HT1080-NT tox – kills 2HG-producing HT-1080-NT fibrosarcoma cells | HT-1080-NT fibrosarcoma viability, CellTiter-Glo ATP luminescence, 48 h | Potency, µM (top dose mostly 46.1 µM), hits mostly cytotoxic | hit rate 1.6% among 360,000 | AID 686970;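 also: NT is the 2HG producing partner of a matched IDH1 knockdown line; nearly all actives have a fitted effect of over 55% in size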
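A 48-hour cytotoxicity screen used HT-1080-NT cells plated 2 hours before compound delivery. ATP-based CellTiter-Glo luminescence measured viability, normalized to DMSO and no-cell controls.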
TDP1 cell CPT – growth inhibition of DT40 Tdp1-/-;hTDP1 cells with camptothecin (screen for TDP1 inhibitors). chicken DT40 Tdp1-/-;hTDP1 cells + 20 nM CPT, ATP luminescence, 48 h. Potency, µM (highest dose often 46.2 µM), actives largely listed as inhibitors. hit rate 12% among 420,000. AID 686979; also: nearly all actives have a fitted effect of over 55% in size
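Cell growth measured by CellTiter-Glo luminescence after a minimum 48 h, 37 C compound exposure with 20 nM CPT in Tdp1-knockout DT40 cells stably expressing hTDP1, seeded 400/well; qHTS titration format.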
IL-1B inflam inh – inflammasome signaling inhibition, IL-1 beta readout; hit rate 4.7% among 360,000; activity change, % at 57.5 µM; THP-1 LPS/ATP IL-1B secretion, AlphaLISA, 16 h; hits give low values; in the data active = activity change below about -50%; inconclusive = mostly about -30% to -49%
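Secreted IL-1B measured by AlphaLISA bead assay after 16 h compound exposure of THP-1 cells; compounds (final up to 57.5 uM) added 1 h before LPS (250 ng/mL) and ATP (1.25 mM) stimulation; lower signal means less secretion.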
HT1080 IDH1KD tx – HT-1080 IDH1 knockdown cell toxicity (counter line); Potency, µM (doses to about 46.1 µM), usual class: cytotoxic; hit rate 2% among 360,000; HT-1080 IDH1 knockdown viability, ATP luminescence, 48 h; AID 686971
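Knockdown cells (IDH1KD HT-1080) received compounds 2 h after plating at 750 cells/well and were kept 48 h at 37 °C in 5% FBS RPMI. A CellTiter-Glo luminescence read gave % activity for curve fitting.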
12-LOX inh – inhibitors of human 12S-lipoxygenase ALOX12; AID 1671190; P18054; Potency, µM (doses to about 108 µM), usual class: inhibitors; purified 12hLO, xylenol orange hydroperoxide absorbance; hit rate 1.1% among 580,000
Target sequence (P18054 whole entry, looked up): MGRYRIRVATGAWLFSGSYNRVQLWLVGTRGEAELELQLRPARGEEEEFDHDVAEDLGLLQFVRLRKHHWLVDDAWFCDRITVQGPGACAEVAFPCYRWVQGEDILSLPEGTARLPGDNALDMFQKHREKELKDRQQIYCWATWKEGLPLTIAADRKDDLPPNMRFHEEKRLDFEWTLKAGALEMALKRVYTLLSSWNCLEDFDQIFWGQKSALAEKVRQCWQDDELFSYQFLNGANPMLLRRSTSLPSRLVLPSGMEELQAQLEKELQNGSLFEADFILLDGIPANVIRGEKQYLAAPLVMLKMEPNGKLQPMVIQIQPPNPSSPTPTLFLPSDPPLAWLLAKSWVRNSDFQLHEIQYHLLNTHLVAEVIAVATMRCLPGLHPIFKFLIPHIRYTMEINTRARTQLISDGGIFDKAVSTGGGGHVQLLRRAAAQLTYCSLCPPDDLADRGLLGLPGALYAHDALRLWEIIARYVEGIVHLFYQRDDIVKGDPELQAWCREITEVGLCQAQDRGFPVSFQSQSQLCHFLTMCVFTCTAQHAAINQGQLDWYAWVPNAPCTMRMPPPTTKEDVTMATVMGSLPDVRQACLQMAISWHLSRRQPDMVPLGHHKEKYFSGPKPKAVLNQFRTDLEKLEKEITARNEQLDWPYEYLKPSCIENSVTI
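Purified human 12hLO at 150 nM in 25 mM Hepes, 0.01% Triton X-100, pH 7.0, preincubated 15 min at room temperature with compound. Reaction started with 40 uM arachidonic acid, 30 min at room temperature. Hydroperoxide measured by Fe-xylenol orange, 573/405 nm absorbance ratio.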
DT40 TDP1 no CPT – qHTS for Inhibitors of human tyrosyl-DNA phosphodiesterase 1 (TDP1): qHTS in cells in absence of CPT; DT40 Tdp1-/- hTDP1 cells, no CPT, ATP luminescence, 48 h; Potency, µM (highest dose often 46.2 µM), hits mostly inhibitors; hit rate 15% among 420,000; also: nearly all actives have a fitted effect of over 55% in size
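Camptothecin absent (DMSO only). Human TDP1-complemented DT40 knockout cells, 400 cells/well, 37 °C for minimum 48 hr; ATP measured via CellTiter-Glo, 30 min dark incubation, luminescence.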
A number is an active result; – = inactive; ? = inconclusive; · = not tested or not shown; [ ] = another dose, or the depositor's remark. Many of the other results were omitted from the sample, so hits are more common in it than they were. Unless noted, calls follow the shape of the dose curve; as a rule, active = well fitted curve in the direction sought with a large enough effect; inconclusive = small, poorly fitted or top-dose-only effect, or another doubt; inactive = no such curve, though single readings can be large; an effect the other way counts as inactive or inconclusive.

SMILES | HT1080-NT tox | TDP1 cell CPT | IL-1B inflam inh | HT1080 IDH1KD tx | 12-LOX inh | DT40 TDP1 no CPT
Cc1csc2c(N3CCN(C(=S)Nc4ccc(C(F)(F)F)cc4)CC3)ncnc12 | – | ? | – | – | – | ?
CCN1CCN(CCOc2ccc3c(=O)c(-c4ccccc4)coc3c2)CC1 | · | · | · | · | – | ·
O=C(c1ccccc1)c1ccc(OCC(O)CN2CCN(Cc3ccccc3)CC2)cc1 (stereo not drawn) | – | 21µM | ? | – | – | 23µM
COc1ccccc1CNC(=O)C[C@@H]1C[C@H]2c3cc(NC(=O)c4ccc5c(c4)OCO5)ccc3O[C@H]2[C@@H](CO)O1 | – | ? | – | – | – | ?
COc1ccc(N2CCN(C(c3nnnn3CCc3ccccc3)C(C)C)CC2)cc1 (stereo not drawn) | – | 13µM | – | – | – | 18µM
O=C(NCC1CCCO1)C(=Cc1cccc([N+](=O)[O-])c1)C(=O)NCC1CCCO1 (stereo not drawn) | 16µM | ? | -110 | ? | – | 23µM
CCOC(=O)CSc1nc(-c2cccc(C)c2)nc2c1COC(C)(C)C2 | · | · | · | · | – | ·
CCc1ccc(OCc2n[nH]c(=S)n2C(C)CCCC(C)C)cc1 (stereo not drawn) | – | ? | – | – | 35.5µM | ?
COC(=O)c1cccc(NC(=O)Cc2nc(-c3ccccc3)sc2-c2ccc(C)cc2)c1 | – | ? | – | – | – | 18µM
O=C(Nc1ccc(N2CCN(C(=O)c3ccco3)CC2)cc1)c1ccc([N+](=O)[O-])cc1Cl | – | ? | – | – | – | 20.6µM
CN(C)C1=NCCN1CCCC1CCCC1 | – | ? | – | – | – | 11.6µM
c1ccc(Sc2nc(N3CCCCC3)nc(N3CCCCC3)n2)nc1 | – | ? | – | – | – | 18µM
C=CCNC(N)=S | – | – | – | – | – | –
Cc1cnc(C)c(-c2ccc3c(c2)CC(CNC(=O)Cc2c(C)[nH]c4ccccc24)O3)n1 (stereo not drawn) | · | 0.52µM | · | · | – | 0.92µM
Cc1c(C(=O)NCCc2ccc(Cl)cc2)sc2nc3n(c(=O)c12)CCCC3 | · | ? | · | · | – | 18µM
O=C(CN1CCC(NC(=O)c2ccco2)CC1)Nc1ccccc1C(F)(F)F | – | – | – | – | – | ?
Cc1ccc(CNC2CC3CCC2(C)C3(C)C)s1 (stereo not drawn) | · | · | · | · | – | ·
Cc1ccc(CCNC(=O)CN(c2cc(C)cc(C)c2)S(=O)(=O)c2c(C)noc2C)cc1 | – | – | – | – | – | ?
Clc1ccc(-c2csc3ncnc(N4CCc5ccccc5C4)c23)cc1 | – | ? | – | – | – | 20.6µM
COc1cccc(CN2CCCC3(Cc4ccccc4CNC3=O)C2)c1 (stereo not drawn) | · | · | · | · | –[6.33 µM] | ·
COc1ccc(Cl)cc1NC(=O)c1nc2ccccc2nc1N1CCCCC1 | · | · | · | · | – | ·
O=C(Cc1ccccc1F)Nc1nc(-c2ccc(F)c(F)c2)cs1 | ? | 5.17µM | -89.7 | ? | ? | 2.06µM
Cc1ccsc1/C=C1\Oc2cc(OC(=O)c3cccs3)ccc2C1=O | · | · | · | · | – | ·
COc1ccc(-c2cn[nH]c2-c2ccc(OCc3ccccc3)cc2O)cc1 | – | ? | -99 | ? | ? | ?
COC(=O)c1cc(NC(=O)c2sc3ncn(Cc4cccc(F)c4)c(=O)c3c2C)cc(C(=O)OC)c1 | · | – | · | · | – | ?
SMILES | HT1080-NT tox | TDP1 cell CPT | IL-1B inflam inh | HT1080 IDH1KD tx | 12-LOX inh | DT40 TDP1 no CPT
Cc1cccc(Cn2nc(-c3ccc(C)c(S(=O)(=O)N4CCCC4)c3)ccc2=O)c1 | · | · | · | · | – | ·
CC1(C)CC(=O)C=C(c2ccc(-c3ccc(S(C)(=O)=O)cc3)cc2)C1=O | – | 21µM | – | – | ? | 12µM
COc1cc(OC)c2c(-c3ccccc3)cc(=O)oc2c1C(CC(=O)N1CCOCC1)c1ccc2c(c1)OCO2 (stereo not drawn) | – | ? | – | – | – | ?
COC1C(=O)N(C2CCN(C(=O)c3cccnc3)CC2)C12CCOCC2 (stereo not drawn) | · | · | · | · | – | ·
O=C(COc1ccc(Cl)cc1Cl)NC(=S)N1CCCc2ccccc21 | ? | ? | – | ? | ? | 21µM
O=C(NCCC12CC3CC(CC(C3)C1)C2)C12CC3CC(CC(C3)C1)C2 | · | · | · | · | – | ·
COc1ccc(NC(=O)C(C2CC2)n2c(=O)c(-c3cc4ccccc4[nH]3)nc3ccccc32)cc1 (stereo not drawn) | ? | 29µM | ? | 15µM | – | ?
Cc1cc(C(=O)OCC(=O)Nc2cccc(C)c2C)c2ccccc2n1 | · | · | · | · | – | ·
COc1cc(NC(=O)c2ccc(-c3cccc(F)c3)o2)ccc1NC(=O)c1ccccc1Cl | – | 18µM | – | – | – | 18µM
Cc1ccc(-c2c(C(=O)N3CCN(c4ccc(F)cc4)CC3)oc(=O)c3ccccc23)cc1 | · | ? | · | · | – | ?
COc1ccccc1C(NC(=O)Cc1ccccc1Cl)c1nccn1C (stereo not drawn) | · | · | · | · | – | ·
CCOc1ccc(C(=O)c2cn(CC(=O)Nc3ccc(Cl)cc3)c3cc4c(cc3c2=O)OCO4)cc1 | · | ? | · | · | – | 13µM
CCc1nc2c(OCc3ccccc3C)cccn2c1N(C)C(=O)c1ccco1 | – | ? | – | – | – | ?
CCCCNC(=O)c1nc(C2CCN(S(=O)(=O)c3ccccc3C(F)(F)F)CC2)oc1-c1ccccc1 | – | 23µM | – | – | – | 16µM
COc1ccc(CC(=O)N(Cc2ccsc2)C2CC2)cc1 | · | · | · | · | – | ·
CN(C)C(=O)c1c(NC(=O)c2ccccc2)sc2c1CCC(C(C)(C)C)C2 (stereo not drawn) | · | · | · | · | – | ·
COc1ccc(CC(=O)Nc2ncc([N+](=O)[O-])s2)cc1OC | – | ? | – | – | 35.5µM | ?
Cc1csc2c(N3CCN(C(=O)c4ccc(C(C)(C)C)cc4)CC3)ncnc12 | 18.4µM | ? | – | ? | – | 4.11µM
COc1cc(C(=O)Nc2ccc3oc(=O)ccc3c2)ccc1C | · | · | · | · | – | ·
O=C(C1=C[C@@H](c2ccccc2)C[C@@H](OCc2ccc(CO)cc2)O1)N1CCN(Cc2ccc3c(c2)OCO3)CC1 | ? | 18µM | ? | 16µM | – | 21µM
O=C(C(c1ccccc1)c1ccccc1)N1CCC(c2nc(-c3ccccc3Cl)no2)CC1 | ? | 23.1µM | – | –[9.24 µM] | – | ?
